Experimental data published in PubChem BioAssay (NCI).
About 79,000 compounds went through this panel and 15% of them were active in at least one assay; those are over-represented in the sample as a whole. The source made the active and inactive calls. Rule as the data show it: active = growth inhibition above about 70%; inactive = the rest.

Legend:
[1] = NCI Yeast Anticancer Drug Screen. Data for the rad50 strain (AID 155);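 also: 0% = growth of vehicle-only cultures of the same strain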; settings: S. cerevisiae rad50 strain growth inhibition, active compounds read high
In short: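 Cells are treated with compound, grown, and their growth is then scored against vehicle-only cultures of the same repair-deficient yeast strain.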

[2] = NCI Yeast Anticancer Drug Screen. Data for the mec2-1 strain (AID 157); settings: S. cerevisiae mec2-1 strain, active compounds read high
In short: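 Growth inhibition is read against vehicle-treated controls after compound exposure of the mec2-1 yeast strain, which is defective in DNA damage repair or cell cycle control.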

[3] = NCI Yeast Anticancer Drug Screen. Data for the sgs1 mgt1 strain (AID 161);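 also: 0% = growth of cultures given vehicle only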; settings: S. cerevisiae sgs1 mgt1 strain, active compounds read high
In short: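 This yeast growth screen uses a strain with defined DNA-repair lesions; compound-treated growth is compared with vehicle-treated growth.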

[4] = NCI Yeast Anticancer Drug Screen. Data for the cln2 rad14 strain (AID 165);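 also: 0% = growth equal to vehicle treated cultures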; settings: S. cerevisiae cln2 rad14 strain, active compounds read high
In short: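 Growth inhibition, relative to vehicle-treated controls, is the read-out. The test organism is a yeast strain with defined genetic alterations, cln2 rad14.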

[5] = NCI Yeast Anticancer Drug Screen. Data for the bub3 strain (AID 167); settings: S. cerevisiae bub3 mutant strain, active compounds read high
In short: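 Part of a panel of yeast mutants defective in DNA damage repair or cell cycle regulation. Each strain is grown with compound, and inhibition is calculated relative to solvent-treated cultures.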

[6] = NCI Yeast Anticancer Drug Screen. Data for the mlh1 rad18 strain (AID 175); settings: S. cerevisiae mlh1 rad18 strain growth inhibition, active compounds read high
In short: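 Cells of a genetically altered yeast strain, deficient in DNA damage repair, were treated with compound. Their growth was then compared with that of vehicle-treated cultures to give inhibition.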

[7] = at 5.0 µM (retest, dose inferred, filed as 0.5)
[8] = at 50.0 µM (retest, dose inferred, filed as 5.0)

Measured: growth inhibition

O/N=C1/CC2CCCc3ccc4cccc1c4c32 (configuration not stated)
inactive: [1]; [7] -18% | [1]; [8] -10% | [1]; at 50.0 µM 60.2% | [2]; [7] -18% | [2]; [8] -3% | [2]; at 50.0 µM 22.4% | [3]; [7] -18% | [3]; [8] 15% | [3]; at 50.0 µM 22.9% | [4]; [7] -24% | [4]; [8] -20% | [4]; at 50.0 µM 12.2% | [5]; [7] -12% | [5]; [8] 25% | [6]; [7] -26% | [6]; [8] 3% | [6]; at 50.0 µM -4%
active: [5]; at 50.0 µM 81.8%

[N-]=[N+]=CC(=O)C1(c2ccccc2)OC1c1ccccc1 (configuration not stated)
active: [6]; at 50.0 µM 82.8%
inactive: [1]; [7] -20% | [1]; [8] 1% | [1]; at 50.0 µM 23.6% | [2]; [7] 7% | [2]; [8] 10% | [2]; at 50.0 µM 2.55% | [3]; [7] -16% | [3]; [8] -4% | [3]; at 50.0 µM 55.5% | [4]; [7] -21% | [4]; [8] -18% | [4]; at 50.0 µM 32.5% | [5]; [7] -43% | [5]; [8] -6% | [5]; at 50.0 µM -7.55% | [6]; [7] -32% | [6]; [8] -33%

Cn1nc(N)c2cccnc21
inactive: [1]; [7] 3% | [1]; [8] 19% | [1]; at 50.0 µM -1.25% | [2]; [7] -5% | [2]; [8] 3% | [2]; at 50.0 µM 1.7% | [3]; [7] -1% | [3]; [8] 6% | [3]; at 50.0 µM 14.3% | [4]; [7] 3% | [4]; [8] 1% | [4]; at 50.0 µM 45.1% | [5]; [7] 2% | [5]; [8] 2% | [5]; at 50.0 µM -6.1% | [6]; [7] 1% | [6]; [8] 10% | [6]; at 50.0 µM 0.35%

NC(=O)C12OC3CC(CC(C3)O1)O2
active: [4]; at 50.0 µM 71.2%
inactive: [1]; [7] -25% | [1]; [8] -10% | [1]; at 50.0 µM 5.95% | [2]; [7] -8% | [2]; [8] -17% | [2]; at 50.0 µM 11.4% | [3]; [7] -9% | [3]; [8] 12% | [3]; at 50.0 µM 11.3% | [4]; [7] -1% | [4]; [8] 3% | [5]; [7] 2% | [5]; [8] 5% | [5]; at 50.0 µM 2.75% | [6]; [7] 9% | [6]; [8] -22% | [6]; at 50.0 µM 11.2%

Cc1coc(C)c1C(=S)Nc1ccc(Cl)c(C(=O)OC(C)C)c1
active: [1]; [8] 81% | [1]; at 50.0 µM 84% | [2]; [8] 77% | [2]; at 50.0 µM 82.5% | [3]; [8] 81% | [3]; at 50.0 µM 85.2% | [4]; [8] 88% | [4]; at 50.0 µM 81.8% | [5]; [8] 87% | [5]; at 50.0 µM 82.9% | [6]; [8] 86% | [6]; at 50.0 µM 81.6%
inactive: [1]; [7] 6% | [2]; [7] -8% | [3]; [7] -3% | [4]; [7] 20% | [5]; [7] -15% | [6]; [7] -9%

N/C(=N\N=C\c1cc(I)cc(I)c1O)NO
active: [1]; [8] 98% | [1]; at 50.0 µM 95.5% | [2]; [8] 96% | [2]; at 50.0 µM 95.3% | [3]; [8] 98% | [3]; at 50.0 µM 97.6% | [4]; [8] 89% | [4]; at 50.0 µM 93.7% | [5]; [8] 99% | [5]; at 50.0 µM 96.7% | [6]; [8] 99% | [6]; at 50.0 µM 97.9%
inactive: [1]; [7] 11% | [2]; [7] 1% | [3]; [7] 2% | [4]; [7] 38% | [5]; [7] -2% | [6]; [7] 24%

CCCCCCCCN(CCCCCCCC)CC(O)c1ccc2cc3c(nc2c1)CCCC3 (configuration not stated)
active: [1]; [8] 94% | [1]; at 50.0 µM 98.7% | [2]; [8] 93% | [2]; at 50.0 µM 81.4% | [3]; [8] 96% | [3]; at 50.0 µM 98.8% | [4]; [8] 94% | [4]; at 50.0 µM 97.7% | [5]; [8] 94% | [5]; at 50.0 µM 97.7% | [6]; [8] 96% | [6]; at 50.0 µM 98.3%
inactive: [1]; [7] -3% | [2]; [7] 13% | [3]; [7] 18% | [4]; [7] -2% | [5]; [7] 10% | [6]; [7] 14%

Cc1ccc(S(=O)(=O)/C=C/C(=O)c2ccc3ccccc3c2)cc1
inactive: [4]; [7] 20% | [5]; [7] 47%
active: [1]; [7] 83% | [1]; [8] 86% | [1]; at 50.0 µM 97.2% | [2]; [7] 96% | [2]; [8] 95% | [2]; at 50.0 µM 98.4% | [3]; [7] 84% | [3]; [8] 96% | [3]; at 50.0 µM 95.9% | [4]; [8] 91% | [4]; at 50.0 µM 96.5% | [5]; [8] 96% | [5]; at 50.0 µM 94.5% | [6]; [7] 88% | [6]; [8] 95% | [6]; at 50.0 µM 97.1%

CC1(c2ccc(Cl)cc2)OC(=O)c2c1ccc1ccccc21 (configuration not stated)
inactive: [1]; [7] 13% | [1]; [8] 55% | [2]; [7] -1% | [2]; [8] 53% | [3]; [7] 7% | [3]; [8] 55% | [4]; [7] 2% | [4]; [8] 47% | [5]; [7] 22% | [5]; [8] 52% | [6]; [7] -1%
active: [1]; at 50.0 µM 97.7% | [2]; at 50.0 µM 93.6% | [3]; at 50.0 µM 98% | [4]; at 50.0 µM 88.8% | [5]; at 50.0 µM 97.8% | [6]; [8] 75% | [6]; at 50.0 µM 96%
